# Source: PubChem BioAssay (National Center for Advancing Translational Sciences (NCATS))
# Only some compounds are listed: those with a hit (about 2.9% of all), similar ones and a draw of the others.
# GLP-1R agonist: qHTS of GLP-1 Receptor Agonists; HEK293 GLP-1R CRE-luciferase, luminescence, 4-6 h; cells express a hypersensitive GLP-1R form; Potency, µM (titrated, usually from 45.6 µM), inactives show at the highest dose activation, usual class: activators; hit rate 0.007% among 380,000; note: potency is the fitted concentration of half-maximal effect; % of control where 0% means no effect
# Target sequence (P43220 whole entry, looked up): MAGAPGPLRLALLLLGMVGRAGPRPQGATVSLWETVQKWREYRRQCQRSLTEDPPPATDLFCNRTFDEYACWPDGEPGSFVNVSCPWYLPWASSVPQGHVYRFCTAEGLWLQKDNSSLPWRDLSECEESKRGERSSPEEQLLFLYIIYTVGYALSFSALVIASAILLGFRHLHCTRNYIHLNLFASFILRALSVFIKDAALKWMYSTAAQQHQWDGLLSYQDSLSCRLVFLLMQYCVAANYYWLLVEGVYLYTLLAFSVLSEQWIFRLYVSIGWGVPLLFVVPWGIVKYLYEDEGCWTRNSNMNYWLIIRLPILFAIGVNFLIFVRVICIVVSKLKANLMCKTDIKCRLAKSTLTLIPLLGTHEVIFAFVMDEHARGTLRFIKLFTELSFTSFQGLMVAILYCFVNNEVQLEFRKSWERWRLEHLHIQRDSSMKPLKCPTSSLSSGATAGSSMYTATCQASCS
# GLP1R inv ag: qHTS of GLP-1 Receptor Inverse Agonists (Inhibition Mode). Glucagon-like peptide 1 receptor (Homo sapiens), P43220. HEK293 GLP-1R CRE-luciferase, luminescence, 24 h; GLP-1R form is constitutively active. Potency, µM (series often up to 38.3 µM), without a hit: at the top dose activity change, negative = inhibition, hits mostly inhibitors. hit rate 1.6% among 410,000; note: potency is the fitted concentration of half-maximal effect; % is set by controls: 0 for no effect and ±100 for the full control effect; nearly all actives have a fitted effect of over 55% in size
#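 Using stably transfected HEK293 (constitutively active GLP-1R, cAMP-luciferase reporter), compounds were incubated 24 hr and luciferase measured by luminescence.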
# GLP1R cytotox: qHTS of GLP-1 Receptor Inverse Agonists: Cytotox Screen; HEK293 cAMP-luciferase reporter cells, luminescence, 24 h; Potency, µM (top dose mostly 38.3 µM), inactives show at the highest dose activity change, negative = inhibition, hits mostly inhibitors; hit rate 0.13% among 410,000; AID 624418, 2012;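 note: loss of luciferase light is scored as toxicity; potency is the fitted concentration of half-maximal effect; % is set by controls: 0 for no effect and ±100 for the full control effect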
#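 Luminescence readout: signal drop marks cytotoxicity. Plated cells grew 12 h at 37 °C, 5% CO2, received 23 nL compound for 24 h, then got luciferase reagent, read after 12 min at RT.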
# p53 reactivation: qHTS assay for re-activators of p53 using a Luc reporter. Potency, µM (series often up to 92.2 µM), for inactives: at the top dose activity change, positive = activation, most hits filed as activators. H1299 p53-A138V BP100-luciferase reporter, luminescence, 24 h. AID 504706, 2011. hit rate 0.063% among 320,000; note: potency is the fitted concentration of half-maximal effect; % of control where 0% means no effect; nearly all actives have a fitted effect of over 45% in size
#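 H1299 (p53-null), stable ts p53-A138V + BP100-Luc; 1000 cells/well, Opti-MEM/10% FBS; cpd 4 pt, 1:5; 24 h, 37 deg C, 5% CO2; detection reagent 10 min RT; luminescence.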
# LDHA block: qHTS assay for inhibitors of human lactate dehydrogenase. L-lactate dehydrogenase A chain (Homo sapiens), P00338. purified LDHA, NADH/diaphorase-resazurin fluorescence; hits give low values. activity change, % (values are at about 110 or 230 µM). hit rate 0.15% among 480,000; in the data active = activity change below about -30%; inconclusive = mostly about -25% to -30%;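 note: plate controls were DMSO wells for no effect and wells without enzyme for full effect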
#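 Human LDH5 (2 nM) was incubated with 0.06 mM NADH and 0.2 mM pyruvate for 5 min at room temperature in Tris pH 7.4. Remaining NADH was coupled through diaphorase/resazurin, and resorufin fluorescence was read at 0 and 20 min.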
# ClpP mod: qHTS Assay for Activators of ClpP | ATP-dependent Clp protease proteolytic subunit (Bacillus subtilis (strain 168)), P80244 | purified B. subtilis ClpP, FRET peptide cleavage, 20 min | Potency, µM (titrated, usually from 57.5 µM), for inactives: at the top dose activity change, negative = active | hit rate 1.9% among 340,000 | AID 651965, 2013; active = well fitted falling curve with a large enough effect; inconclusive = small, poorly fitted or top-dose-only effect; inactive = no such curve, though single readings can be large or run the other way; note: potency is the fitted concentration of half-maximal effect; the source files actives as falling curves though it sought activators and does not explain the sign; nearly all actives have a fitted effect of over 65% in size
# Target sequence (P80244 whole entry, looked up): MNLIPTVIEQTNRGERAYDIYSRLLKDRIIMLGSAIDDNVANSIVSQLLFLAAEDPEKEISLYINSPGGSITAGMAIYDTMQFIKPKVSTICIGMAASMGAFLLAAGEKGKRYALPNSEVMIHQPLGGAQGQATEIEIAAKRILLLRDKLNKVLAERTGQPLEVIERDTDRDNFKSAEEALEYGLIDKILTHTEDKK
#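 FRET quenching reversal measured ClpP activation: 10 microg/mL B. subtilis ClpP at pH 8 with the FRET-FV decapeptide, read at 430 nm after 320 nm excitation. The 20-min minus 0-min signal was scaled between DMSO/no-enzyme wells and ADEP (5.8 microM final).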
# * = called active by the depositor; i = inactive; ? = inconclusive; nt = no result given; [ ] = another dose, or the depositor's remark. Unless noted, calls come from the whole dose curve; as a rule, active = well fitted curve in the direction sought with a large enough effect; inconclusive = small, poorly fitted or top-dose-only effect, or another doubt; inactive = no such curve, though single readings can be large; an effect the other way counts as inactive or inconclusive.
SMILES,GLP-1R agonist,GLP1R inv ag,GLP1R cytotox,p53 reactivation,LDHA block,ClpP mod
CCN(c1ccccc1)S(=O)(=O)c1ccc(OC)c(NC(=O)Cc2ccccc2OC)c1,4%,10µM*,-12%,-3%,3,0%
O=C(Nc1ccncc1)Nc1cccc(C(F)(F)F)c1,-3%,10µM*,-16%,-9%,-5,-3%
CCNC(=S)N1N=C2c3ccccc3CCC2C1c1ccc(F)cc1 (centres undefined),-18%,3.5µM*,?,-3%,-3,0%
O=C(CSc1ncc(C(F)(F)F)cc1Cl)N1CCN(S(=O)(=O)c2ccc(Cl)cc2)CC1,3%,?,-21%,4%,2,1%
COc1ccc(-n2nnnc2/C=C/Nc2cc(C(F)(F)F)ccc2OC)cc1,-4%,?,-14%,8%,-4,28µM*
COc1ccc(-c2cc3ccccc3n2CC(O)CNC(CO)(CO)CO)cc1 (centres undefined),-1%,-23%,-18%,9%,-2,35µM*
CCCN(CC1CC1)c1nc(N)c2c(N)nc(OC)cc2c1C#N,6%,-4%,45%,-6%,20,25µM*
O=C(C1=C(c2ccccc2)S(=O)(=O)CCO1)N(Cc1ccc(F)cc1)c1ccccn1,nt,nt,nt,nt,0,nt
O=C(Oc1ccc(Cl)c2cccnc12)N1CCOCC1,-10%,9%,-14%,?,-1,32µM*
O=C(/C=C/c1ccc(Cl)cc1Cl)Nc1cccc(S(=O)(=O)NC2=NCCC2)c1,0%,?,-5%,-8%,2,-4%
CC1Nc2ncnc(N3CCN(c4ccccc4)CC3)c2N(Cc2ccc(Cl)cc2)C1=O (centres undefined),0%,10µM*,-56%,-8%,-1,-7%
COc1ccc(CCNc2nc(=S)[nH]c3cc(OC)c(OC)cc23)cc1OC,9%,0%,24%,-4%,-3,-7%
CC(C)(C)C(=O)Nc1sc2c(c1-c1nc3ccccc3[nH]1)CCCC2,-1%,-10%,-1%,8%,-5,22µM*
COc1cccc(C(=O)NC2=NCCS2)c1,-8%,?,-8%,26%,-5,-7%
CCOC(=O)C(C)Oc1ccc2c(=O)c(-c3ccc(Cl)cc3)c(C)oc2c1 (centres undefined),nt,nt,nt,nt,-12,nt
CCOC(=O)c1ccc2[nH]c3c(c2c1)CCCC3C(=O)OCC (centres undefined),20%,5µM*,-9%,4%,0,?
COc1ccccc1OCCn1c(NC(=O)c2ccccc2)nc2ccccc21,nt,-3%,2%,nt,-7,6%
Cc1sc2ncn(CCn3cnc4sc(C)c(C)c4c3=O)c(=O)c2c1C,-1%,5µM*,-11%,-3%,-5,-1%
Cc1ccc(N/C=C/C(=O)c2ccc(C)cc2)cc1,0%,10%,-2%,?,-1,-14%
COc1ccc(-c2cc3ccc(OC)cc3oc2=O)cc1,nt,nt,nt,nt,1,nt
CCN(CC)c1ccc2c(C)c(CN3CCOCC3)c(=O)oc2c1,-2%,?,i,37%,-3,28µM*
COc1cc2c(cc1NC(=O)c1cc(-c3ccncc3)nc3ccccc13)oc1ccccc12,3%,-37%,?,-5%,-6,-25%
Cc1ccc2nc3c(cc(C#N)c(=O)n3-c3nccs3)c(=O)n2c1,-1%,-9%,i,3%,4,2.5µM*
COc1ccc(C)cc1NC(=O)C(OC(=O)c1cnc(C)cn1)c1ccccc1 (centres undefined),3%,-25%,-2%,6%,-8,3%
COc1ccc(C2CC(=O)N(Cc3ccc(F)cc3)c3ccccc3S2)cc1OC (centres undefined),-6%,16%,3%,nt,0,0%
SMILES,GLP-1R agonist,GLP1R inv ag,GLP1R cytotox,p53 reactivation,LDHA block,ClpP mod
CC(CCc1ccccc1)N1CCN(Cc2ccccc2)CC1 (centres undefined),-2%,-13%,-5%,13%,-31*,0%
COc1nccc(C(F)(F)F)c1C(=O)NC(=O)Nc1c(C)cccc1C,1%,?,2%,0%,-8,-1%
O=C(CSc1nc2ccccc2o1)Nc1nc2c(s1)CCCC2,-8%,2.5µM*,-16%,nt,-2,-17%
C=CC(=O)Oc1ccc(C(=O)Oc2ccc(CCCC)cc2)cc1,nt,nt,nt,nt,2,nt
CCOc1ccc(-c2nc(CSCC(=O)NCCN3CCOCC3)c(C)o2)cc1,4%,9%,2%,-6%,-1,32µM*
NC(=O)C1CCCCc2c1[nH]c1ccc(Cl)cc21 (centres undefined),2%,13µM*,-2%,-3%,-1,-1%
CC1=C(C(=O)NCc2ccccc2C)C2(CCCCCC2)OC1=O,nt,-8%,2%,nt,-17,2%
CN1C(=O)c2cccc3c(Br)ccc(c23)C1=O,-1%,67%,24%,nt,5,1%
O=C(CCc1c[nH]c2ccccc12)NC1CCC(c2ccccc2)CC1 (centres undefined),nt,nt,nt,nt,-1,nt
COc1ccc(/C=N/NC(=O)Cn2c(Cc3ccc(OC)c(OC)c3)nc3ccccc32)cc1,0%,6%,-13%,-6%,-3,2%
CCC(C)[C@H](NC(=O)OC(C)(C)C)C(=O)N/N=C/c1ccc2cc(OC)ccc2n1 (some centres undefined),11%,-2%,-4%,6%,-3,?
O=C(CSc1ccc(-c2nc3ccccc3[nH]2)cn1)N1CCN(C(=O)c2ccco2)CC1,-16%,0%,-28%,?,-20,32µM*
CCCCN(C)C(=O)C1CCCN(c2ncnc3onc(-c4ccc(F)cc4)c23)C1 (centres undefined),nt,-31%,-5%,nt,-7,1%
C=CCN(C(=O)c1csnn1)C(C(=O)NC1CCCC1)c1ccc(F)cc1 (centres undefined),1%,-3%,-9%,-1%,-10,-2%
CCN(CC)S(=O)(=O)c1ccc2[nH]cc(C(=O)NCCCN3CCCCC3)c(=O)c2c1,5%,0%,4%[1.53 µM],12%,1,28µM*
COc1ccc(/C=N/Nc2cc(C)nc(-n3nc(C)cc3C)n2)c(OC)c1,-7%,1.3µM*,?,16%,5,-27%
C[C@H](CO)N1C[C@H](C)[C@@H](CN(C)S(=O)(=O)c2ccccc2)OCCCC[C@H](C)Oc2ccc(NC(=O)CCC(F)(F)F)cc2C1=O,-2%,0%,-6%,nt,3,1%
COc1ccc(N2C(=O)c3cccc4cccc(c34)C2=O)cc1,-7%,9%,-1%,nt,-4,0%
